Source: PubChem
Ba/F3 V617F tox – reduced viability of JAK2V617F-dependent Ba/F3 cells, primary screen, JAK2V617F inhibitor project, cell-based, Ba/F3 EpoR-JAK2V617F, luminescence; 1.1% of 220,000 active; ATP luminescence; inhibition, % at 5.6 µM;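 active means inhibition above the campaign mean plus 3 SD over all tested compounds, cut at about 24% in these data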;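 further: cytokine-independent growth of Ba/F3 cells driven by EpoR plus mutant JAK2; 0% = DMSO-treated cells and 100% = JAK inhibitor I control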
BaF3 parental – parental Ba/F3 cell viability inhibition, counter-screen for JAK2V617F inhibitor project, murine pro-B, CellTiter-Glo luminescence; inhibition, % at 5.6 µM; 1.1% of 220,000 active; AID 1486, 2009; CellTiter-Glo ATP luminescence;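 active means inhibition above a per-campaign cutoff, the mean inhibition of all tested compounds plus 3 SD, cut at about 27% in these data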;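 further: 0% = DMSO wells and 100% = JAK Inhibitor I control wells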
IEC-6 cytotox – cytotoxicity in IEC-6 intestinal epithelial cells, primary screen, cytotoxicity control for KLF5 inhibitor project, cell-based, luminescence | 0.78% of 290,000 active | IEC-6 cytotoxicity, luminescence viability | inhibition, % at 5 µM | AID 1825, 2009; in the data active means inhibition above about 22%;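 further: 0% = plate median of test compound wells and 100% = cytotoxic reference compound wells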
APP 5UTR inh – inhibitors of APP translation via 5'UTR reporter, primary screen, APP 5'UTR luciferase, SH-SY5Y cells | SH-SY5Y APP 5'UTR-luciferase reporter, luminescence | inhibition, % at 2 µM | 0.82% of 190,000 active | AID 1285, 2008;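 active means inhibition above a set limit, derived from the sample mean plus 3 SD, cut at about 45% in these data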
KLF5 inhibitor – KLF5 expression inhibitors, primary screen, DLD-1 cells, luminescence; DLD-1 KLF5 promoter-luciferase reporter; inhibition, % at 5 µM; 0.23% of 290,000 active; AID 1700, 2009;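 active means inhibition above a per-plate limit of that plate's mean compound inhibition plus 3 SD, cut at about 60% in these data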;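 further: 0% = DMSO wells and 100% = LY294002 at 200 µM; higher means less KLF5 promoter-driven luciferase light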
aSyn UTR inh – MLPCN primary screen, SNCA 5' untranslated region. alpha-synuclein 5'UTR reporter, inhibitor activity. inhibition, % (tested at 7.5 µM). 0.82% of 300,000 active. AID 1813, 2009; in the data active means inhibition above about 60%;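 further: H4 neuroglioblastoma cells stably carrying SNCA 5'UTR luciferase fusion; 0% = DMSO wells and 100% = positive control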
* hit, by the source's call. Only some compounds are listed: those with a hit (about 2.1% of all), similar ones and a draw of the others.

`O=C(COC(=O)COc1cccc(C(F)(F)F)c1)NC(=O)NC1CCCCC1` gave aSyn UTR inh 16.
`O=C(Nc1ncc(Cc2cccc([N+](=O)[O-])c2)s1)c1ccco1` gave Ba/F3 V617F tox 18, BaF3 parental 27*, IEC-6 cytotox 6, APP 5UTR inh -47, KLF5 inhibitor 3 and aSyn UTR inh -5.
For CCOc1cc(N2CCOCC2)c(OCC)cc1NC(=O)c1cc(-c2ccco2)nc2ccccc12 the results were Ba/F3 V617F tox 1, BaF3 parental 8, IEC-6 cytotox 2, APP 5UTR inh 49*, KLF5 inhibitor -12 and aSyn UTR inh 114*.
Screening CCOc1cccc(-c2c(C(=O)N/N=C(\C)c3ccncc3)nnn2-c2nonc2N)c1 returned IEC-6 cytotox -2, KLF5 inhibitor -25 and aSyn UTR inh 25.
For CC(C)(C)c1cc[n+](C2=C([O-])c3ccccc3C(=O)/C2=N\S(=O)(=O)c2ccccc2)cc1 the results were Ba/F3 V617F tox 7, BaF3 parental -1, IEC-6 cytotox -10, KLF5 inhibitor -41 and aSyn UTR inh 84*.
FC(F)(F)c1cccc(-n2cc(-c3ccccc3)[nH]c2=S)c1 was read as IEC-6 cytotox 1, KLF5 inhibitor -2 and aSyn UTR inh -26.
O=C(C[n+]1ccc(C(=O)NCc2ccccc2)cc1)c1ccc(Cl)cc1 was read as IEC-6 cytotox -4, KLF5 inhibitor -15 and aSyn UTR inh 3.
Screening O=Nc1c2cc(-c3ccccc3)[nH]nc-2c2ccccc12 returned Ba/F3 V617F tox 11, BaF3 parental 10, IEC-6 cytotox 3, APP 5UTR inh -101, KLF5 inhibitor -55 and aSyn UTR inh 37.
`O=[N+]([O-])c1ccc2[nH]c3nc4ccccc4nc3c2c1` gave Ba/F3 V617F tox 36*, BaF3 parental 43*, IEC-6 cytotox 9, KLF5 inhibitor -13 and aSyn UTR inh -11.
O=C(NCCc1ccco1)C(=O)NCC1CCCN1S(=O)(=O)c1ccccc1 (configuration not stated) was read as aSyn UTR inh -60.
CC(=O)N1N=C(c2ccccc2)CC1c1ccc2c(c1)OCO2 (configuration not stated) was read as IEC-6 cytotox -1, KLF5 inhibitor -30 and aSyn UTR inh -27.
For O=[N+]([O-])c1cc(Cl)cc(/C=N\Nc2ccccn2)c1O the results were Ba/F3 V617F tox -2, BaF3 parental -2, IEC-6 cytotox -3, APP 5UTR inh 9, KLF5 inhibitor -15 and aSyn UTR inh 90*.
For COc1ccc2c(c1)C(C)(CCN)C(=O)N2C (configuration not stated) the results were aSyn UTR inh 4.
Screening O=C(NCCCN1CCCC1=O)c1cccc(NS(=O)(=O)c2ccc(Br)cc2)c1 returned aSyn UTR inh 11.
For CC1CC(=O)c2c(cc3c(-c4c(O)cc(O)c5c(O)c6c(cc45)OC(C)CC6=O)c(O)cc(O)c3c2O)O1 (configuration not stated) the results were Ba/F3 V617F tox 3, BaF3 parental -9, IEC-6 cytotox -8, APP 5UTR inh 50*, KLF5 inhibitor -28 and aSyn UTR inh 70*.
`CN1CCN(CCCN(Cc2ccco2)C(=S)Nc2ccc(Cl)cc2)CC1` gave Ba/F3 V617F tox 40*, BaF3 parental 29*, IEC-6 cytotox 2, APP 5UTR inh -15, KLF5 inhibitor -7 and aSyn UTR inh 12.
Screening CCOC(=O)c1c(-c2ccc(-c3ccccc3)cc2)csc1NC(=O)CNCCN(C)C returned IEC-6 cytotox 6, KLF5 inhibitor -10 and aSyn UTR inh 101*.
Screening CCCn1c(C2CCCN2c2nc(-c3cccc(Br)c3)cs2)nc2ccccc21 (configuration not stated) returned IEC-6 cytotox 4, KLF5 inhibitor -15 and aSyn UTR inh -93.
Screening CCC(=O)N1CCc2cc(S(=O)(=O)NCCCN3CCN(Cc4ccccc4)CC3)ccc21 returned Ba/F3 V617F tox -3, BaF3 parental 2, IEC-6 cytotox -1, APP 5UTR inh -22, KLF5 inhibitor -26 and aSyn UTR inh 10.
`O=C(CNC(c1ccccc1)c1ccccc1)NCc1ccccc1Cl` gave IEC-6 cytotox 2, KLF5 inhibitor -7 and aSyn UTR inh -1.
Cc1ccc2nc(CSc3nc(C)ccc3C#N)[nH]c2c1 was read as Ba/F3 V617F tox 2, BaF3 parental 4, IEC-6 cytotox -5, APP 5UTR inh -93, KLF5 inhibitor -4 and aSyn UTR inh 79*.
Cc1cccc(OCC(=O)Nc2cc(NC(=O)COc3cccc(C)c3C)cc(C(=O)O)c2)c1C was read as IEC-6 cytotox 4, KLF5 inhibitor -21 and aSyn UTR inh -10.
Screening OCCNc1c2ccccc2nc2c(F)c(F)c(F)c(F)c12 returned Ba/F3 V617F tox 2, BaF3 parental 9, IEC-6 cytotox 11, APP 5UTR inh 87*, KLF5 inhibitor -12 and aSyn UTR inh -84.
For O=C(N/N=C/c1cc([N+](=O)[O-])ccc1O)c1cc(-c2ccccc2)nc2ccccc12 the results were Ba/F3 V617F tox 4, BaF3 parental 3, IEC-6 cytotox 7, APP 5UTR inh 30, KLF5 inhibitor -16 and aSyn UTR inh 81*.
Screening CC(C)=CCc1c(O)c(CC=C(C)C)c2c(c1O)-c1cc(O)c(O)cc1CC2 returned aSyn UTR inh -17.
COc1ccc(CCNc2c(C)c(C)nc3ncnn23)cc1 was read as Ba/F3 V617F tox 51*, BaF3 parental 58*, IEC-6 cytotox 19, APP 5UTR inh 5, KLF5 inhibitor 12 and aSyn UTR inh -14.
For COc1ccc(C(=O)Nc2ccc3[nH]ccc3c2)cc1OC the results were aSyn UTR inh -134.
Screening Cc1ccc(-c2n[nH]c(=S)c3ccccc23)cc1S(=O)(=O)NCC1CCCO1 (configuration not stated) returned IEC-6 cytotox 3, KLF5 inhibitor 19 and aSyn UTR inh 19.
CC(C)(C)c1ccc(-c2cc(N)n[nH]2)cc1 was read as Ba/F3 V617F tox -2, BaF3 parental 8, IEC-6 cytotox -8, APP 5UTR inh 61*, KLF5 inhibitor 0 and aSyn UTR inh 91*.
